The nature of assay [1]: qHTS to identify inhibitors of the type 1 interferon - major histocompatibility complex class I in skeletal muscle: primary screen against the NCATS Mechanism Interrogation Plate v5.0 (MIPE) Libary (AID 1347411). Also: nearly all actives have a fitted effect of over 65% in size. Also: potency is read from the fitted curve at half-maximal effect. In outline: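 Cells were genome-edited human myoblasts carrying a HiBit tag on endogenous HLA-B. They were treated with IFN-beta (4.0 ng/ml) and titrated compounds (top 46 uM) for 24 hrs before lytic HiBiT detection.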

Assay [2] in a line: Primary qHTS for inhibitors of nuclear receptor binding SET domain protein 2 (NSD2) in an isogenic RCH-ACV NSD2 p.E1099K mutant (9B) (AID 1645876). Also: nearly all actives have a fitted effect of over 70% in size. Also: potency is read from the fitted curve at half-maximal effect. On the technique in general: In qHTS, concentration-response curves come from the screen itself.
Assay [3] can be described thus: Primary qHTS for inhibitors of nuclear receptor binding SET domain protein 2 (NSD2) in an RCH-ACV wild type WT cells (2C) (AID 1645877). Also: nearly all actives have a fitted effect of over 70% in size. Also: potency is read from the fitted curve at half-maximal effect.
In assay [4] the target is Glutathione peroxidase 1 (Homo sapiens) (UniProt P07203). Nature of the assay: Primary qHTS Assay for Inhibitors of Recombinant Selenoprotein Glutathione Peroxidase 1 (GPX1) (AID 1845191). Also: nearly all actives have a fitted effect of over 65% in size. In outline: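 GR-coupled assay: compounds preincubated 30 min at room temperature with GPX1, then reaction started with CHP; final 10 nM GPX1, 1 mM GSH, 0.5 mM CHP, 0.5 mM NADPH, 100 nM GR, 0.01% BSA, pH 7.5 Tris buffer. NADPH fluorescence (340/450 nm) read at 0 and 15 min.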
Sequence of Glutathione peroxidase 1 (Homo sapiens) (P07203 whole entry, looked up): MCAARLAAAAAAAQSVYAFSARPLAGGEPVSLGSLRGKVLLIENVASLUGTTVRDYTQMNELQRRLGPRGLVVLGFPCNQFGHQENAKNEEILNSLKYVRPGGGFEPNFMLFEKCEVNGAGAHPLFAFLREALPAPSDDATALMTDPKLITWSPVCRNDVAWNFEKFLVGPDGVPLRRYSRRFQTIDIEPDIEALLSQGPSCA

In assay [5] the target is Phospholipid hydroperoxide glutathione peroxidase GPX4 (Homo sapiens) (UniProt P36969). Nature of the assay: Primary qHTS Assay for Inhibitors of Recombinant Selenoprotein Glutathione Peroxidase 4 (GPX4) (AID 1845192). Also: nearly all actives have a fitted effect of over 65% in size. Also: potency is read from the fitted curve at half-maximal effect. The note with it: outcome: dose series up to 50 µM unless noted. In outline:
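GR-coupled assay: recombinant GPX4 preincubated 30 min with compound at room temperature; final 200 nM GPX4, 1 mM GSH, 0.5 mM cumene hydroperoxide, 0.5 mM NADPH, 100 nM GR, 0.01% BSA, pH 7.5 Tris. NADPH fluorescence (340/450 nm) read at 0 and 15 min.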

The nature of assay [6]: qHTS drug screen for cell cycle checkpoint inhibitors in PARPi-resistant BRCA-mutant ovarian cancer cell lines. (AID 1963452; calls by dose curve). The following applies: PEO1/OlaR viability, CellTiter-Glo luminescence, 96 h, stronger effect = lower value. In outline: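 PEO1, PEO4 and PEO1/OlaR ovarian cancer cells, 600 per well, exposed 96 h at 37C to a dilution series. Viability read by CellTiter-Glo luminescence, normalized to DMSO and empty wells; activity summarized as Z-AUC.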

For assay [7], the target named is Tyrosine-protein kinase Yes (Homo sapiens) (UniProt P07947). Nature of the assay: qHTS for small molecule inhibitors of Yes1 kinase: Primary Screen (AID 686947).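 Also: plate controls were DMSO with enzyme for no effect and no-enzyme DMSO wells for full effect; nearly all actives have a fitted effect of over 60% in size.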 In outline: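 ADP-Glo luminescence readout; final 4 nM Yes1, 0.1 mM ATP, 0.3 mg/mL poly(E4Y), Tris pH 7.5, MgCl2, DTT, Brij-35. 20 min compound preincubation, 60 min reaction at RT. Normalized to DMSO wells with and without enzyme.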
Sequence of Tyrosine-protein kinase Yes (Homo sapiens) (P07947 whole entry, looked up): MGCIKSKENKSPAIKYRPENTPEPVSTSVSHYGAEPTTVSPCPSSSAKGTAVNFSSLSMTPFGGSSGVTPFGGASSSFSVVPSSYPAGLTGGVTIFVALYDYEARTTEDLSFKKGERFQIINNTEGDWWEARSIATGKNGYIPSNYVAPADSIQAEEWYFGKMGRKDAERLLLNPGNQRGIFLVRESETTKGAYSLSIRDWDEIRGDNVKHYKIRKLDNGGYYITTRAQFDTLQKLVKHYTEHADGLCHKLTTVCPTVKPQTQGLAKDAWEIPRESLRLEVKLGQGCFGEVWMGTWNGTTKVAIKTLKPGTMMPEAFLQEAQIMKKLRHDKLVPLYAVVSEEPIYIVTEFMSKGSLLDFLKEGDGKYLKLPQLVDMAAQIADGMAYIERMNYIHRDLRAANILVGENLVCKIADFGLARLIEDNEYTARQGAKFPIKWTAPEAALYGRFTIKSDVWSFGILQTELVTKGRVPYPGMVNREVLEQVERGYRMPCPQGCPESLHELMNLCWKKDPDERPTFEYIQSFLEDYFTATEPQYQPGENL

The nature of assay [8]: qHTS for small molecule inhibitors of Yes1 kinase: Counter Assay (AID 686950).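 Also: no kinase present so only ADP-Glo detection of a fixed ADP amount is tested; luminescence from ADP-Glo reporting ADP in a fixed ATP and ADP mixture; series mostly up to about 77 µM; 0% = DMSO wells with ATP plus ADP and -100% = ATP-only wells without ADP.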 In outline: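 Enzyme-free detection counter-screen: compounds preincubated 20 min in buffer, then 0.08 mM ATP plus 0.02 mM ADP added for 60 min at room temperature; ADP-Glo luminescence. Buffer 50 mM Tris pH 7.5, 10 mM MgCl2, 150 mM NaCl; normalized to ATP+ADP and ATP-only controls.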
Where [9] appears, read: measured here: PEO1 parental Z-AUC.

Records with an inconclusive call do not appear. Active and inactive are the calls of the source. Unless noted, calls follow the shape of the dose curve; as a rule, active = well fitted curve in the direction sought with a large enough effect; inconclusive = small, poorly fitted or top-dose-only effect, or another doubt; inactive = no such curve, though single readings can be large; an effect the other way counts as inactive or inconclusive.

Sequence of Phospholipid hydroperoxide glutathione peroxidase GPX4 (Homo sapiens) (P36969 whole entry, looked up): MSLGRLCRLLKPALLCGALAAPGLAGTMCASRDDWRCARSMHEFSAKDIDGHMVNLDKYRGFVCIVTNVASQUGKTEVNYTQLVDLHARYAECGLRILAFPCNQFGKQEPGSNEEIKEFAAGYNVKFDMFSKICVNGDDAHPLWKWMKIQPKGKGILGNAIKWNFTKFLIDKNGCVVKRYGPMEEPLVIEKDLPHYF

In the case of `C[C@]12CC[C@H](O)CC1=CC[C@@H]1[C@@H]2CC[C@]2(C)C(c3cccnc3)=CC[C@@H]12`, the Potency result in assay [1], in assay [2], in assay [3], in assay [4] and in assay [5] was “inactive” throughout. Besides, the Z-AUC was 0.978 (inactive) in assay [6], 0.324 in assay [6] (setting [9]) and 0.672 in assay [6] (measured here: PEO4 Z-AUC).

Regarding `Cc1ccc(NS(=O)(=O)c2ccc3c(c2)C2C=CCC2C(c2ccc(C(=O)O)cc2)N3)cc1C` (stereo not given), the Potency entry in assay [1], in assay [2], in assay [3] and in assay [4] was “inactive” in each case. Further, the Potency in assay [5] is 22700 nM (active). The Z-AUC in assay [6] was -0.665 (inactive); in assay [6] (setting [9]) it was -0.264; in assay [6] (measured here: PEO4 Z-AUC), -0.866.

Take `C=CC(=O)N1CCC[C@H](n2c(=O)n(-c3ccc(Oc4ccccc4)cc3)c3c(N)ncnc32)C1`: the Potency result in assay [1], in assay [4] and in assay [5] was “inactive” in each case. Besides, the Potency in assay [2] and in assay [3] was 2090 nM (active) each time. The Z-AUC in assay [6] is -0.0902 (inactive); in assay [6] (setting [9]), 0.044; in assay [6] (measured here: PEO4 Z-AUC) it was -0.151.

Turning to `COc1ccc(COc2ccc(Cc3cnc(N)nc3N)cc2OC)cc1`, the Potency result in assay [7], in assay [1], in assay [2], in assay [3], in assay [4] and in assay [5] was “inactive” in each case. The result in assay [8] was inactive. In addition, the Z-AUC was 0.614 (inactive) in assay [6], 0.516 in assay [6] (setting [9]) and 0.82 in assay [6] (measured here: PEO4 Z-AUC).

On to `CCN(C(=O)c1ccccc1OC)c1cc2c(cc1N1CCNC[C@H]1C)n(C)c(=O)n2C`, for which the Potency result in assay [1], in assay [2], in assay [3] and in assay [5] was “inactive” throughout. The Z-AUC in assay [6] was -0.888 (inactive); in assay [6] (setting [9]) it was -0.889; in assay [6] (measured here: PEO4 Z-AUC), -0.903.

Turning to `COc1cc(OCc2cccc(-c3ccccc3)c2C)cc(OC)c1CN1CCCC[C@H]1C(=O)O`, the Potency entry in assay [1], in assay [2], in assay [3] and in assay [5] was “inactive” throughout. In addition, the Z-AUC was -0.024 (inactive) in assay [6], -0.135 in assay [6] (setting [9]) and -0.37 in assay [6] (measured here: PEO4 Z-AUC).

Take `CC1(N)CCN(c2cnc(-c3cccc(Cl)c3Cl)c(N)n2)CC1`: the Potency entry in assay [1], in assay [2], in assay [3], in assay [4] and in assay [5] was “inactive” throughout. The Z-AUC in assay [6] was -0.468 (inactive); in assay [6] (setting [9]) it was -0.626; in assay [6] (measured here: PEO4 Z-AUC) it was -0.55.

Consider `O=C(O)CNC(=O)c1nc(Cl)c2ccccc2c1O`, for which the Potency entry in assay [1], in assay [2], in assay [3] and in assay [4] was “inactive” in each case. Besides, the Z-AUC in assay [6] was -0.321 (inactive); in assay [6] (setting [9]) it was -0.207; in assay [6] (measured here: PEO4 Z-AUC) it was -0.202.

Turning to `OC1CCC([C@H](O)C[C@H]2c3c(F)cccc3-c3cncn32)CC1` (stereo not given in full), the Potency entry in assay [1], in assay [2], in assay [3] and in assay [5] was “inactive” in each case. Besides, the Z-AUC in assay [6] was -0.0426 (inactive); in assay [6] (setting [9]), 0.377; in assay [6] (measured here: PEO4 Z-AUC), 0.204.

Consider `O=C(NO)c1ccc(C2=Nc3ccccc3Oc3ccccc32)cc1`, for which the Potency in assay [1] is 18600 nM (active); in assay [2], 2950 nM (active); in assay [3], 2630 nM (active). Also, the Potency result in assay [4] and in assay [5] was “inactive” each time. Also, the Z-AUC was -0.476 (inactive) in assay [6], -1.06 in assay [6] (setting [9]) and -1.1 in assay [6] (measured here: PEO4 Z-AUC).

`C[C@H](NC(=O)CCC(F)(F)F)C(=O)N[C@@H]1C(=O)N(CCO)c2ncccc2-c2ccccc21`: the Potency result in assay [1], in assay [2], in assay [3], in assay [4] and in assay [5] was “inactive” each time. The values for the Z-AUC in assay [6], in assay [6] (setting [9]) and in assay [6] (measured here: PEO4 Z-AUC) were -0.268 (inactive), 0.166 and -0.664, respectively.

On to `CN[C@@H](C)C(=O)N[C@H](C(=O)N1CCC[C@H]1C(=O)Nc1sc(-c2ncco2)nc1-c1ccccc1)C1CCCCC1`, for which the Potency result in assay [1], in assay [2], in assay [3] and in assay [4] was “inactive” each time. Further, the Z-AUC was 1.87 (inactive) in assay [6], 0.246 in assay [6] (setting [9]) and 0.302 in assay [6] (measured here: PEO4 Z-AUC).

Take `CC(C)(O)c1coc(S(=O)(=O)NC(=O)Nc2c3c(cc4c2CCC4)CCC3)c1`: the Potency entry in assay [1], in assay [2], in assay [3] and in assay [4] was “inactive” throughout. In addition, the Z-AUC in assay [6] was -0.755 (inactive); in assay [6] (setting [9]) it was -0.798; in assay [6] (measured here: PEO4 Z-AUC), -1.
